Assay results from article PMC7862700, “An all-to-all approach to the identification of sequence-specific readers for epigenetic DNA modifications on cytosine”.

Key:
Assay in all cases: DAPPL (digital affinity profiling via proximity ligation, sequencing); 10 mM Tris-HCl pH 7.5, 50 mM NaCl, 1 mM DTT, 4% glycerol, room temperature, 30 min; GST-TFs on glutathione beads, 16-mer random dsDNA library, 0.1% formaldehyde crosslink after washing; high values mean tight binding
FEV = molecular target: T1, FEV (Homo sapiens, UniProt Q99581 1-238); details: protein: recombinant; tags: N-terminal GST; dsDNA, one strand shown
T1 sequence: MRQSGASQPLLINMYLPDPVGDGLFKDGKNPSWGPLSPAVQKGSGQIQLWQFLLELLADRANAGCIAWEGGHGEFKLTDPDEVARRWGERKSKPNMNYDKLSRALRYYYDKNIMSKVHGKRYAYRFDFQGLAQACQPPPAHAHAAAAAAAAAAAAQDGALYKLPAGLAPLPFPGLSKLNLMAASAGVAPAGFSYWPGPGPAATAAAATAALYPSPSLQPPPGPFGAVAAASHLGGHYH
Summary of the method: (§1)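 Each value of binding signal is a hexamer's read frequency for a factor divided by the same hexamer's frequency in the tag-only sample. Barcoded, bead-captured GST fusions of human transcription factors made in yeast were pooled with that sample and incubated with 200 nmole of a random double-stranded 16-mer DNA library in Tris/NaCl/DTT/glycerol buffer at room temperature for 30 min. Washing, 0.1% formaldehyde crosslinking, proximity ligation, PCR and Illumina NextSeq500 sequencing followed.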

ETV5 = ETV5 (Homo sapiens, UniProt P41161 1-510); details: protein: recombinant; tags: N-terminal GST; dsDNA, one strand shown
Sequence of ETV5 (P41161 whole entry): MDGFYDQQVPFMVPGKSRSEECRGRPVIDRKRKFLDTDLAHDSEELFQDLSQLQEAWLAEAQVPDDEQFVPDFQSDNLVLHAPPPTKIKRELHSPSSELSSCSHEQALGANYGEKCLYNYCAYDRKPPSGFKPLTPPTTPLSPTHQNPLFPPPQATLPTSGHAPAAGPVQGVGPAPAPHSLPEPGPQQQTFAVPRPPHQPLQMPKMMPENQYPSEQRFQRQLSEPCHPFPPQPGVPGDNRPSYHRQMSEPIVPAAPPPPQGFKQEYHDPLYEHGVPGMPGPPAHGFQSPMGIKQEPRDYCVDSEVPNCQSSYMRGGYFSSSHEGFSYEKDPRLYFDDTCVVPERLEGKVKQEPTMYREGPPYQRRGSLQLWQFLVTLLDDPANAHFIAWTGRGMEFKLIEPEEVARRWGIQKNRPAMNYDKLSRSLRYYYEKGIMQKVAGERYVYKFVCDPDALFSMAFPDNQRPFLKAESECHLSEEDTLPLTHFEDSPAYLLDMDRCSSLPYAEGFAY
Summary of the method: as §1

HSF1 = HSF1 (Homo sapiens, UniProt Q00613 1-529); details: protein: recombinant; tags: N-terminal GST; chain copies: 3; dsDNA, one strand shown
Sequence of HSF1 (Q00613 whole entry): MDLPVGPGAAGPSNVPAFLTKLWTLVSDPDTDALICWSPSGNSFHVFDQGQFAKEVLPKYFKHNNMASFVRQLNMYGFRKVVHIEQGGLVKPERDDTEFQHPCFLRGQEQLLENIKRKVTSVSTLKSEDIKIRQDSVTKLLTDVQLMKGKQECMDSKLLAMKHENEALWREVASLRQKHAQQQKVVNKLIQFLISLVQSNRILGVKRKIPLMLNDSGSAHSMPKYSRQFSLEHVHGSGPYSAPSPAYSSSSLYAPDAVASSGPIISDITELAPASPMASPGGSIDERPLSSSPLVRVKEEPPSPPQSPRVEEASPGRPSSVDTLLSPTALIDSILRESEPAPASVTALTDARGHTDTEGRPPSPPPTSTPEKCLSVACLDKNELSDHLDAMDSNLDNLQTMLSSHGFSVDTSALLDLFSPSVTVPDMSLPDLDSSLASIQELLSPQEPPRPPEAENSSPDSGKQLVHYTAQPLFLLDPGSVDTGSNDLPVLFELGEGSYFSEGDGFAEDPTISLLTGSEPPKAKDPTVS
Summary of the method: as §1

SPIC = molecular target: T2, SPIC (Homo sapiens, UniProt Q8N5J4 1-248); details: protein: recombinant; tags: N-terminal GST; dsDNA, one strand shown
T2 sequence: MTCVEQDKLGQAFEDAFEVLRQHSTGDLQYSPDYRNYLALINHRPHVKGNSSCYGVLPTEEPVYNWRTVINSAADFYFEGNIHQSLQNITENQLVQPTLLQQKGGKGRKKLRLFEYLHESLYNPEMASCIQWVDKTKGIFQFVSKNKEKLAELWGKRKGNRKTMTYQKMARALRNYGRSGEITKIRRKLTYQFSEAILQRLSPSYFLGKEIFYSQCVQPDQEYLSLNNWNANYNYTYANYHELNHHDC
Summary of the method: as §1

ELF4 = ELF4 (Homo sapiens, UniProt Q99607 1-663); details: protein: recombinant; tags: N-terminal GST; dsDNA, one strand shown
Sequence of ELF4 (Q99607 whole entry): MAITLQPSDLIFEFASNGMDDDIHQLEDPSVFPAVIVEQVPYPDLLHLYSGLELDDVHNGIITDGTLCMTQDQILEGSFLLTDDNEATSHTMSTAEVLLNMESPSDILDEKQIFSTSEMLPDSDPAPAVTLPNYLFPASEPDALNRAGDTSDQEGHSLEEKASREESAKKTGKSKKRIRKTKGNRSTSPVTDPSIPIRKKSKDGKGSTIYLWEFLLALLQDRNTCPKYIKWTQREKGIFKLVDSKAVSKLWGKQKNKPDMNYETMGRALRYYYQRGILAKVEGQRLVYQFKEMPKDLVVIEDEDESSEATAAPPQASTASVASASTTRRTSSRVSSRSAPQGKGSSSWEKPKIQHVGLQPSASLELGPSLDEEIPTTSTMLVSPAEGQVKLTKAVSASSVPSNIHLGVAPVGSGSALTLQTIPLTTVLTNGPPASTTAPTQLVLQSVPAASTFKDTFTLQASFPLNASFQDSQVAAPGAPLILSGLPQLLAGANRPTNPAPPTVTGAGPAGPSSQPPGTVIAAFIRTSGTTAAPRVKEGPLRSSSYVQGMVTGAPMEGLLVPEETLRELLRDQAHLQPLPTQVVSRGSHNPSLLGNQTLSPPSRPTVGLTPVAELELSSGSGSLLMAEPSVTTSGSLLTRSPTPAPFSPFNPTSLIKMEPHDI
Summary of the method: as §1

ELK4 = molecular target: T3, ELK4 (Homo sapiens, UniProt P28324-2 1-405); details: protein: recombinant; tags: N-terminal GST; dsDNA, one strand shown
T3 sequence: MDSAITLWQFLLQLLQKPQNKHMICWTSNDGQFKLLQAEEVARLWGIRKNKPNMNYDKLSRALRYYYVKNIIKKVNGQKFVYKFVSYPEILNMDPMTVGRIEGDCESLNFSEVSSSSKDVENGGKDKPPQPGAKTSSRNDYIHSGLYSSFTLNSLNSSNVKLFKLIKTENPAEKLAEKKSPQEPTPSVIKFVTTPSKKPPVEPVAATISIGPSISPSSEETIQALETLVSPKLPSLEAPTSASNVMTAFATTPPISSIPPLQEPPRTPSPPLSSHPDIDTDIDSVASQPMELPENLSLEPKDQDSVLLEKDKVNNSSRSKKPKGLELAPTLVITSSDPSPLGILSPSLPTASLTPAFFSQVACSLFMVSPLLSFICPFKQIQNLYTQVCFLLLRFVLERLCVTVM
Summary of the method: as §1

ETV2 = molecular target: T4, ETV2 (Homo sapiens, UniProt O00321 1-342); details: protein: recombinant; tags: N-terminal GST; dsDNA, one strand shown
T4 sequence: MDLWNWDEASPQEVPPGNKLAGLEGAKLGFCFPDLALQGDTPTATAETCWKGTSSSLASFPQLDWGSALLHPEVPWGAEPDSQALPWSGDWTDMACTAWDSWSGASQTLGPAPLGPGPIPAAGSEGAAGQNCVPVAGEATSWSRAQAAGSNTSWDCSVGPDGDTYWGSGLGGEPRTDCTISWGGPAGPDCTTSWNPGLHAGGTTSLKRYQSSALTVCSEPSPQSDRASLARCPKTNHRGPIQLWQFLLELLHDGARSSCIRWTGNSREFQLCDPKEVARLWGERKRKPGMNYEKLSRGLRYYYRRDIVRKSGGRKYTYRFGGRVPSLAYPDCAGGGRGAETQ
Summary of the method: as §1

ELF3 = molecular target: T5, ELF3 (Homo sapiens, UniProt P78545 1-371); details: protein: recombinant; tags: N-terminal GST; dsDNA, one strand shown
T5 sequence: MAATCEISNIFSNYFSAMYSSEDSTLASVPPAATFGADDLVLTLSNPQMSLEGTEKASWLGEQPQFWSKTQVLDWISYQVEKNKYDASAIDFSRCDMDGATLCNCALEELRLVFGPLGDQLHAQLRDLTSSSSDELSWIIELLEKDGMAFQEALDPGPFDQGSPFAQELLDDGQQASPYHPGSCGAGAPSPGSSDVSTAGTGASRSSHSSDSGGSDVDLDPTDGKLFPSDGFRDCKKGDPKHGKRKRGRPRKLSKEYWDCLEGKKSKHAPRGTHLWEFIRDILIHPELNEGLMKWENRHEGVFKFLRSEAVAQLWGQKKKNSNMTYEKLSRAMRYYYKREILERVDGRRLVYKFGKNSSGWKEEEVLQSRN
Summary of the method: as §1

CRX = CRX (Homo sapiens, UniProt O43186 1-299); details: protein: recombinant; tags: N-terminal GST; dsDNA, one strand shown
Sequence of CRX (O43186 whole entry): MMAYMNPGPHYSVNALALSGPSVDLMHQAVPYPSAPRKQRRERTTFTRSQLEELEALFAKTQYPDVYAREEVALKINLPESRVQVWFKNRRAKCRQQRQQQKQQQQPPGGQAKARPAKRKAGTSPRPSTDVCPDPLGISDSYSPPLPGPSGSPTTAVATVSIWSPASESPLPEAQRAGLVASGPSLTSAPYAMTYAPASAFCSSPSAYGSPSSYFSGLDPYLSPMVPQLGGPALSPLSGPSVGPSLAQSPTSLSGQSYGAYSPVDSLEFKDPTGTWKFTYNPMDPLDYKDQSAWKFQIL
Summary of the method: as §1

ETV1 = ETV1 (Homo sapiens, UniProt P50549 1-477); details: protein: recombinant; tags: N-terminal GST; dsDNA, one strand shown
Sequence of ETV1 (P50549 whole entry): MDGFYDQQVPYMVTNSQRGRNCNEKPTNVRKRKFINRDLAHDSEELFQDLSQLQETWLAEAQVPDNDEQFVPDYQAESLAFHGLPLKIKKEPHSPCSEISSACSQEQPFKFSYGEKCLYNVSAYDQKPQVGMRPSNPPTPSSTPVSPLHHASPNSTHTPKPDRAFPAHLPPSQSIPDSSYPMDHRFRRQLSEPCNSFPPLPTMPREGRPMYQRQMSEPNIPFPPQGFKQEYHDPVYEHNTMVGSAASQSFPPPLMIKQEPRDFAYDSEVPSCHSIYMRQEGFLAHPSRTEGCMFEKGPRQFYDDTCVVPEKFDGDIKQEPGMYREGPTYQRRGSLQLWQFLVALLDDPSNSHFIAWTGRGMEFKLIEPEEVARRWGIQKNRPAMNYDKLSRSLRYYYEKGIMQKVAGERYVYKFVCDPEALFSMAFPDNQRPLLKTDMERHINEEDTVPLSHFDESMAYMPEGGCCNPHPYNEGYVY
Summary of the method: as §1

ERF = molecular target: T6, ERF (Homo sapiens, UniProt P50548 1-548); details: protein: recombinant; tags: N-terminal GST; dsDNA, one strand shown
T6 sequence: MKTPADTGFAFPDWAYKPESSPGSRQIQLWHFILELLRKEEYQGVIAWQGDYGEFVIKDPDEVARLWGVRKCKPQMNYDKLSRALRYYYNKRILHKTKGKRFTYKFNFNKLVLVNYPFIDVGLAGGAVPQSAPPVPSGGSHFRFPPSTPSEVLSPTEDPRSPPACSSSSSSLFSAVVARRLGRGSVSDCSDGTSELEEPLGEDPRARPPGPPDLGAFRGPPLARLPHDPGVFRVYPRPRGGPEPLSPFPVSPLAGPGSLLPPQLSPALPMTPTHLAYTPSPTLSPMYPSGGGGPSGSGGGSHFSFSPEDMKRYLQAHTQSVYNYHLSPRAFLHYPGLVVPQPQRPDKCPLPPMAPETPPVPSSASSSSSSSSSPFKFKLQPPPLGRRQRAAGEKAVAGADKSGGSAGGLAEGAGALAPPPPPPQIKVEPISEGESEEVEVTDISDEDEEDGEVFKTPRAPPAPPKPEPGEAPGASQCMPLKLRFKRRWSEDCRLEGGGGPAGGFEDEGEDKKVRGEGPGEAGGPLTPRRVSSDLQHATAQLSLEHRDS
Summary of the method: as §1

ETV3L = molecular target: T7, ETV3L (Homo sapiens, UniProt Q6ZN32 1-361); details: protein: recombinant; tags: N-terminal GST; dsDNA, one strand shown
T7 sequence: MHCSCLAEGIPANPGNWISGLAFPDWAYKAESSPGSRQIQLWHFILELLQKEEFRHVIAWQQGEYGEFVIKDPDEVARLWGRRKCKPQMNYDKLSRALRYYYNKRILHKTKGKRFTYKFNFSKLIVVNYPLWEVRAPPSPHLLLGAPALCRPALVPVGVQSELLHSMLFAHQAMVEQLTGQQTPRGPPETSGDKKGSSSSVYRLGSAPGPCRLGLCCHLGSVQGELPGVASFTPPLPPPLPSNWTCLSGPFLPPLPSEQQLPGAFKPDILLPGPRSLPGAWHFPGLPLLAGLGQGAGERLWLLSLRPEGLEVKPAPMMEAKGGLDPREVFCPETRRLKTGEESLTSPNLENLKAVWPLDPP
Summary of the method: as §1

ETS2 = molecular target: T8, ETS2 (Homo sapiens, UniProt P15036 1-469); details: protein: recombinant; tags: N-terminal GST; dsDNA, one strand shown
T8 sequence: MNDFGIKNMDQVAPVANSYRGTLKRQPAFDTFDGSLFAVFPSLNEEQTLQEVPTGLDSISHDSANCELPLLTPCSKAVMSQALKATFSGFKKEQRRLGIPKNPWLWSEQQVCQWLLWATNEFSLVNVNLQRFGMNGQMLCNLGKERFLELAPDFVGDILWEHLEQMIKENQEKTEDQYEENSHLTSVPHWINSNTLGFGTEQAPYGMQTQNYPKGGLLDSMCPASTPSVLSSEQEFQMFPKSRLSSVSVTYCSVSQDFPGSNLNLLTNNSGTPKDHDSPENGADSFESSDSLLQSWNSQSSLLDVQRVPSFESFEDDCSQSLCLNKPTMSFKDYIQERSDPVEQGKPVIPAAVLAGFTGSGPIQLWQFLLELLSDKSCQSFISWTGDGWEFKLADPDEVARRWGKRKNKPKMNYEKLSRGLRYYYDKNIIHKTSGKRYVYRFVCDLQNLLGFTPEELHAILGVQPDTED
Summary of the method: as §1

SPDEF = molecular target: T9, SPDEF (Homo sapiens, UniProt O95238 1-335); details: protein: recombinant; tags: N-terminal GST; dsDNA, one strand shown
T9 sequence: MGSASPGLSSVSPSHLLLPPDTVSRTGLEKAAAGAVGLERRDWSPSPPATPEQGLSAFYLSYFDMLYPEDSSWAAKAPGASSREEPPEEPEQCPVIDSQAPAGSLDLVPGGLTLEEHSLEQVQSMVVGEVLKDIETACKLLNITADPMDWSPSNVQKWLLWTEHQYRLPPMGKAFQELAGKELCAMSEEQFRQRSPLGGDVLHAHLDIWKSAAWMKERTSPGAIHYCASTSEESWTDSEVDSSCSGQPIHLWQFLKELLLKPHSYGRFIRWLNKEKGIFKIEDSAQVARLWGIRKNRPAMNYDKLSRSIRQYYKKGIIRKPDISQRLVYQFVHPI
Summary of the method: as §1

ETV7 = molecular target: T10, ETV7 (Homo sapiens, UniProt Q9Y603 1-341); details: protein: recombinant; tags: N-terminal GST; dsDNA, one strand shown
T10 sequence: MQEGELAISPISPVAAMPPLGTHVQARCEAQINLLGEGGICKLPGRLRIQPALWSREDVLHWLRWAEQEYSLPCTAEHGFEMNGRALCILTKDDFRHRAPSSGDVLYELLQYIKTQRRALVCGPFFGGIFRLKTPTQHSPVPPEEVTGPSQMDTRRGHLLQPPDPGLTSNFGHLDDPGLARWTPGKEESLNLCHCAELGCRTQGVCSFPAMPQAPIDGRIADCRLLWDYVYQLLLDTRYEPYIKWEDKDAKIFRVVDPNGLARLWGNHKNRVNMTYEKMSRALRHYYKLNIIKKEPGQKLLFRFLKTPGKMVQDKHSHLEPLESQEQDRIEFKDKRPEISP
Summary of the method: as §1

ELF5 = molecular target: T11, ELF5 (Homo sapiens, UniProt Q9UKW6-2 1-255); details: protein: recombinant; tags: N-terminal GST; dsDNA, one strand shown
T11 sequence: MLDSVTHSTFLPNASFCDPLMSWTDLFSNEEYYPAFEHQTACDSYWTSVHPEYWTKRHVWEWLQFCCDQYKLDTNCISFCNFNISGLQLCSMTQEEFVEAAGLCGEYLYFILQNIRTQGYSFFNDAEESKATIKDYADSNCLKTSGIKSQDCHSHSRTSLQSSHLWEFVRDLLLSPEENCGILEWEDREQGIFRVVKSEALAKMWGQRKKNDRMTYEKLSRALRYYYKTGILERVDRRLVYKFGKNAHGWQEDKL
Summary of the method: as §1

ETV3 = molecular target: T12, ETV3 (Homo sapiens, UniProt P41162-2 1-143); details: protein: recombinant; tags: N-terminal GST; dsDNA, one strand shown
T12 sequence: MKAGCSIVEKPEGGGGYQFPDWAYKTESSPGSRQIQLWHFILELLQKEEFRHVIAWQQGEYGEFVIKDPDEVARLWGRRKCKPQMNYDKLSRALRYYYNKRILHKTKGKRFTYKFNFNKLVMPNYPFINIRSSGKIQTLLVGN
Summary of the method: as §1

ETV6 = ETV6 (Homo sapiens, UniProt P41212 1-452); details: protein: recombinant; tags: N-terminal GST; dsDNA, one strand shown
Sequence of ETV6 (P41212 whole entry): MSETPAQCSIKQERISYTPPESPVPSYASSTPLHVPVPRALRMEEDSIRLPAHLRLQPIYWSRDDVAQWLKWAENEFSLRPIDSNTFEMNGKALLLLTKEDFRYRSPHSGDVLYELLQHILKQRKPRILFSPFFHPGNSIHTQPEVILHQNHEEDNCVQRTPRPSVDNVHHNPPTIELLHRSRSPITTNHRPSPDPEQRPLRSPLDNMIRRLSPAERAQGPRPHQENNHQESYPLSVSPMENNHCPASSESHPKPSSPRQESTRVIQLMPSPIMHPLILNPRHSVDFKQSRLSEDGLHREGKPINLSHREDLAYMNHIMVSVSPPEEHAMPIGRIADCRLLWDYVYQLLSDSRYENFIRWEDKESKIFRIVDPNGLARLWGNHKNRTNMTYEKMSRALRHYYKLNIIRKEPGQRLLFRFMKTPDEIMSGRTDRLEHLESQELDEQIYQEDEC
Summary of the method: as §1

## AATGAC
FEV
  binding signal: 1.47 fold enrichment (6-mer frequency, TF over GST control)
ETV5
  binding signal: 1.35 fold enrichment (6-mer frequency, TF over GST control)
HSF1
  binding signal: 1.22 fold enrichment (6-mer frequency, TF over GST control)
SPIC
  binding signal: 1.36 fold enrichment (6-mer frequency, TF over GST control)
ELF4
  binding signal: 1.37 fold enrichment (6-mer frequency, TF over GST control)
ELK4
  binding signal: 1.35 fold enrichment (6-mer frequency, TF over GST control)
ETV2
  binding signal: 1.4 fold enrichment (6-mer frequency, TF over GST control)
ELF3
  binding signal: 1.49 fold enrichment (6-mer frequency, TF over GST control)
CRX
  binding signal: 1.16 fold enrichment (6-mer frequency, TF over GST control)
ETV1
  binding signal: 1.4 fold enrichment (6-mer frequency, TF over GST control)
ERF
  binding signal: 1.35 fold enrichment (6-mer frequency, TF over GST control)
ETV3L
  binding signal: 1.43 fold enrichment (6-mer frequency, TF over GST control)
ETS2
  binding signal: 1.45 fold enrichment (6-mer frequency, TF over GST control)
SPDEF
  binding signal: 1.37 fold enrichment (6-mer frequency, TF over GST control)
ETV7
  binding signal: 1.29 fold enrichment (6-mer frequency, TF over GST control)
ELF5
  binding signal: 1.36 fold enrichment (6-mer frequency, TF over GST control)
ETV3
  binding signal: 1.35 fold enrichment (6-mer frequency, TF over GST control)
ETV6
  binding signal: 1.49 fold enrichment (6-mer frequency, TF over GST control)
